Measurements reported in article PMC5540273 (PLoS ONE, 2017).
Read-outs that look alike come from different tables or passages of the source.

Key:
SRPK3 = conditions: concentration: 1 μM, replicates: in singlicate; n = 1
STK16 = conditions: concentration: 1 μM, replicates: in singlicate; n = 1
STK33 = conditions: concentration: 1 μM, replicates: in singlicate; n = 1
STK35 = conditions: concentration: 1 μM, replicates: in singlicate; n = 1
STK36 = conditions: concentration: 1 μM, replicates: in singlicate; n = 1
STK39 = conditions: concentration: 1 μM, replicates: in singlicate; n = 1
SYK = conditions: concentration: 1 μM, replicates: in singlicate; n = 1
SgK110 = conditions: concentration: 1 μM, replicates: in singlicate; n = 1
TAK1 = test system: T1, TAK1; conditions: concentration: 1 μM, replicates: in singlicate; n = 1
T1 construct: gene MAP3K7

TAOK1 = conditions: concentration: 1 μM, replicates: in singlicate; n = 1
TAOK2 = conditions: concentration: 1 μM, replicates: in singlicate; n = 1
TAOK3 = conditions: concentration: 1 μM, replicates: in singlicate; n = 1
TBK1 = conditions: concentration: 1 μM, replicates: in singlicate; n = 1
TEC = conditions: concentration: 1 μM, replicates: in singlicate; n = 1
TESK1 = conditions: concentration: 1 μM, replicates: in singlicate; n = 1
TGFBR1 = conditions: n = 1
TGFBR2 = conditions: concentration: 1 μM, replicates: in singlicate; n = 1
TIE1 = conditions: concentration: 1 μM, replicates: in singlicate; n = 1
TIE2 = test system: T2, TIE2; conditions: concentration: 1 μM, replicates: in singlicate; n = 1
T2 construct: gene TEK

TLK1 = conditions: concentration: 1 μM, replicates: in singlicate; n = 1
[1] = concentration: 1 μM, replicates: in singlicate
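Note: KINOMEscan kinase panel screen.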

CSc1ccc(-c2cc3ncnc(SCC(=O)O)c3s2)cc1
%Inh (SRPK3): 0%
%Inh (STK16): 2%
%Inh (STK33): 8%
%Inh (STK35): 0%
%Inh (STK36): 0%
%Inh (STK39): 0%
%Inh (SYK): 15%
%Inh (SgK110): 0%
%Inh (TAK1): 18%
%Inh (TAOK1): 0%
%Inh (TAOK2): 0%
%Inh (TAOK3): 0%
%Inh (TBK1): 0%
%Inh (TEC): 0%
%Inh (TESK1): 0%
%Inh (TGFBR1; [1]): 0%
%Inh (TGFBR2): 12%
%Inh (TIE1): 0%
%Inh (TIE2): 0%
%Inh (TLK1): 2%

Cl.Nc1ncnc2occ(-c3ccc(NC(=O)Nc4cc(C(F)(F)F)ccc4F)cc3)c12 [SB-707548]
%Inh (SRPK3): 0%
%Inh (STK16): 8%
%Inh (STK33): 87%
%Inh (STK35): 37%
%Inh (STK36): 0%
%Inh (STK39): 14%
%Inh (SYK): 68%
%Inh (SgK110): 0%
%Inh (TAK1): 98.6%
%Inh (TAOK1): 13%
%Inh (TAOK2): 22%
%Inh (TAOK3): 17%
%Inh (TBK1): 35%
%Inh (TEC): 4%
%Inh (TESK1): 17%
%Inh (TGFBR1; [1]): 33%
%Inh (TGFBR2): 0%
%Inh (TIE1): 98.7%
%Inh (TIE2): 99.8%
%Inh (TLK1): 14%

O=c1cc(N2CCOCC2)nc2n(Cc3cccc(C(F)(F)F)c3)ccn12 [GSK2297543]
%Inh (SRPK3): 0%
%Inh (STK16): 0%
%Inh (STK33): 0%
%Inh (STK35): 0%
%Inh (STK36): 0%
%Inh (STK39): 0%
%Inh (SYK): 27%
%Inh (SgK110): 0%
%Inh (TAK1): 0%
%Inh (TAOK1): 0%
%Inh (TAOK2): 0%
%Inh (TAOK3): 0%
%Inh (TBK1): 24%
%Inh (TEC): 0%
%Inh (TESK1): 18%
%Inh (TGFBR1; [1]): 0%
%Inh (TGFBR2): 0%
%Inh (TIE1): 0%
%Inh (TIE2): 0%
%Inh (TLK1): 12%

COc1ccc(Nc2nccc(N3CCC(NC(=O)Nc4cccc(C(C)=O)c4)C3)n2)cc1 (stereo not shown) [GSK1379731]
%Inh (SRPK3): 0%
%Inh (STK16): 14%
%Inh (STK33): 0%
%Inh (STK35): 0%
%Inh (STK36): 0%
%Inh (STK39): 0%
%Inh (SYK): 1%
%Inh (SgK110): 0%
%Inh (TAK1): 0%
%Inh (TAOK1): 0%
%Inh (TAOK2): 0%
%Inh (TAOK3): 0%
%Inh (TBK1): 0%
%Inh (TEC): 0%
%Inh (TESK1): 30%
%Inh (TGFBR1; [1]): 0%
%Inh (TGFBR2): 0%
%Inh (TIE1): 0%
%Inh (TIE2): 0%
%Inh (TLK1): 0%

CN1c2ccc(NCc3ccc(F)cc3)cc2-c2c(cnn2C)S1(=O)=O
%Inh (SRPK3): 0%
%Inh (STK16): 0%
%Inh (STK33): 0%
%Inh (STK35): 0%
%Inh (STK36): 0%
%Inh (STK39): 0%
%Inh (SYK): 8%
%Inh (SgK110): 67%
%Inh (TAK1): 0%
%Inh (TAOK1): 0%
%Inh (TAOK2): 26%
%Inh (TAOK3): 0%
%Inh (TBK1): 0%
%Inh (TEC): 0%
%Inh (TESK1): 14%
%Inh (TGFBR1; [1]): 2%
%Inh (TGFBR2): 16%
%Inh (TIE1): 8%
%Inh (TIE2): 0%
%Inh (TLK1): 13%

Fc1ccc(-c2nn3c(OCC(F)(F)F)cccc3c2-c2ccncc2)cc1 [GW514784]
%Inh (SRPK3): 0%
%Inh (STK16): 3%
%Inh (STK33): 0%
%Inh (STK35): 0%
%Inh (STK36): 0%
%Inh (STK39): 3%
%Inh (SYK): 1%
%Inh (SgK110): 0%
%Inh (TAK1): 6%
%Inh (TAOK1): 0%
%Inh (TAOK2): 0%
%Inh (TAOK3): 0%
%Inh (TBK1): 0%
%Inh (TEC): 0%
%Inh (TESK1): 13%
%Inh (TGFBR1; [1]): 39%
%Inh (TGFBR2): 55%
%Inh (TIE1): 0%
%Inh (TIE2): 0%
%Inh (TLK1): 0%

Cc1cccc(-c2nc(Nc3ccc4ncsc4c3)c3ccccc3n2)n1 [GW867588]
%Inh (SRPK3): 9%
%Inh (STK16): 12%
%Inh (STK33): 57%
%Inh (STK35): 2%
%Inh (STK36): 7%
%Inh (STK39): 4%
%Inh (SYK): 18%
%Inh (SgK110): 5%
%Inh (TAK1): 15%
%Inh (TAOK1): 23%
%Inh (TAOK2): 0%
%Inh (TAOK3): 6%
%Inh (TBK1): 0%
%Inh (TEC): 0%
%Inh (TESK1): 0%
%Inh (TGFBR1; 1 µM): 55%
%Inh (TGFBR2): 0%
%Inh (TIE1): 0%
%Inh (TIE2): 0%
%Inh (TLK1): 0%

Nc1nc(-c2ccc3c(N)n[nH]c3c2)cc(N2CCCC2)n1 [GSK2227430]
%Inh (SRPK3): 0%
%Inh (STK16): 8%
%Inh (STK33): 0%
%Inh (STK35): 0%
%Inh (STK36): 0%
%Inh (STK39): 0%
%Inh (SYK): 0%
%Inh (SgK110): 0%
%Inh (TAK1): 0%
%Inh (TAOK1): 0%
%Inh (TAOK2): 0%
%Inh (TAOK3): 0%
%Inh (TBK1): 18%
%Inh (TEC): 0%
%Inh (TESK1): 2%
%Inh (TGFBR1; [1]): 0%
%Inh (TGFBR2): 0%
%Inh (TIE1): 0%
%Inh (TIE2): 0%
%Inh (TLK1): 3%
